Values joined by “and” are separate entries in the source; they are usually repeats but may differ in a detail not shown here. Equal entries are not always repeated. Among all 5,500 compounds or so, about 2,000 (36%) were called active. Inconclusive results (about 18%) are left out. No stated cut-off is given here; in the data, active means normalized growth mostly below about 0.91 (no sharp cut-off); inconclusive means no clear call, values can overlap the other calls; inactive means mostly above about 0.92. Some of the results follow.
Test: chemical genetic growth profiling, strain panel (AID 1159580);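 further: tested at 20 µM; growth read once vehicle control cultures reached saturation at 30 °C; 1 = growth at the plate median or of vehicle wells; lower values mean less growth of the strain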
Conditions: S. cerevisiae deletion strains, growth OD

Measured: normalized growth

C[C@H]1CC2C([C@@H](O)C[C@@]3(C)C2CC[C@]3(O)C(=O)CO)[C@@]2(C)C=CC(=O)C=C12 (stereo partly specified)
inactive: locus YAL013W, strain DEP1, active compounds read low 0.994 | locus YAL021C, strain ccr4, active compounds read low 1.01 | locus YAL026C, strain drs2, active compounds read low 1.02 | locus YAL030W, strain snc1, active compounds read low 1 | locus YBL061C, strain skt5, active compounds read low 0.991 | locus YBR009C, strain hhf1, active compounds read low 1.01 | locus YBR021W, strain FUR4, active compounds read low 0.972 | locus YBR023C, strain chs3, active compounds read low 1.01 | locus YBR171W, strain sec66, active compounds read low 0.993 | locus YBR229C, strain ROT2, active compounds read low 0.993 | locus YBR231C, strain swc5, active compounds read low 0.977 | locus YBR279W, strain paf1, active compounds read low 1.01 | locus YCL011C, strain gbp2, active compounds read low 1.03 | locus YCL016C, strain dcc1, active compounds read low 1.01 | locus YCL029C, strain bik1, active compounds read low 1.03 | locus YCL061C, strain MRC1, active compounds read low 0.999 | locus YCL069W, strain vba3, active compounds read low 0.993 | locus YCR088W, strain abp1, active compounds read low 1 | locus YDL005C, strain med2, active compounds read low 0.987 | locus YDL035C, strain GPR1, active compounds read low 0.993 | locus YDL040C, strain nat1, active compounds read low 1 | locus YDL074C, strain BRE1, active compounds read low 1.02 | locus YDL101C, strain DUN1, active compounds read low 1.01 | locus YDL134C, strain PPH21, active compounds read low 0.996 | locus YDL185W, strain tfp1, active compounds read low 1.01 | locus YDL192W, strain arf1, active compounds read low 1.01 | locus YDR001C, strain nth1, active compounds read low 1 | locus YDR069C, strain doa4, active compounds read low 0.994 | locus YDR101C, strain arx1, active compounds read low 1.02 | locus YDR137W, strain rgp1, active compounds read low 0.993 | locus YDR150W, strain NUM1, active compounds read low 0.988 | locus YDR159W, strain sac3, active compounds read low 1.01 | locus YDR162C, strain NBP2, active compounds read low 0.995 | locus YDR195W, strain ref2 0.934 | locus YDR297W, strain sur2, active compounds read low 0.987 | locus YDR318W, strain mcm21, active compounds read low 1.03 | locus YDR334W, strain swr1, active compounds read low 0.997 | locus YDR335W, strain msn5, active compounds read low 1 | locus YDR388W, active compounds read low 1.02 | locus YDR392W, strain spt3, active compounds read low 1.02 | locus YDR502C, strain sam2, active compounds read low 1.01 | locus YEL003W, strain gim4, active compounds read low 0.984 | locus YEL037C, strain rad23, active compounds read low 1 | locus YEL061C, strain CIN8 (second series), active compounds read low 1.01 | locus YEL061C, strain CIN8, active compounds read low 0.993 | locus YER015W, strain faa2, active compounds read low 1.01 | locus YER016W, strain bim1, active compounds read low 1 | locus YER110C, active compounds read low 1.01 | locus YER111C, strain swi4, active compounds read low 1 | locus YER155C, strain BEM2 (second series), active compounds read low 0.989 | locus YER155C, strain BEM2, active compounds read low 0.996 | locus YER167W, strain BCK2, active compounds read low 0.996 | locus YFR010W, strain ubp6, active compounds read low 0.982 | locus YGL078C, strain dbp3, active compounds read low 1.02 | locus YGL086W, strain mad1, active compounds read low 0.999 | locus YGL167C, strain pmr1, active compounds read low 0.988 | locus YGL173C, strain kem1, active compounds read low 0.986 | locus YGL227W, strain vid30, active compounds read low 0.992 | locus YGL240W, strain doc1, active compounds read low 0.972 | locus YGL248W, strain PDE1, active compounds read low 1 | locus YGL253W, strain hxk2, active compounds read low 0.997 | locus YGR078C, strain PAC10, active compounds read low 0.984 | locus YGR135W, strain pre9, active compounds read low 1.04 | locus YGR229C, strain SMI1, active compounds read low 0.986 | locus YGR252W, strain gcn5, active compounds read low 0.947 | locus YHR013C, strain ard1, active compounds read low 0.997 | locus YHR027C, strain rpn1, active compounds read low 1 | locus YHR030C, strain SLT2, active compounds read low 0.994 and 1.07 | locus YHR079C, strain IRE1 (second series), active compounds read low 1.02 | locus YHR079C, strain IRE1, active compounds read low 1.07 | locus YHR094C, strain hxt1, active compounds read low 1.02 | locus YHR129C, strain ARP1, active compounds read low 1 | locus YHR142W, strain chs7, active compounds read low 0.997 | locus YHR200W, strain rpn10, active compounds read low 1.01 | locus YIL066C, strain RNR3, active compounds read low 1 | locus YIL073C, strain SPO22, active compounds read low 1.01 | locus YIL125W, strain kgd1, active compounds read low 1 | locus YIR030C, strain dcg1, active compounds read low 1.02 | locus YJL092W, strain hpr5, active compounds read low 0.989 | locus YJL095W, strain BCK1 (second series), active compounds read low 0.997 | locus YJL095W, strain BCK1, active compounds read low 1.03 | locus YJL115W, strain asf1, active compounds read low 1 | locus YJL129C, strain trk1, active compounds read low 0.987 | locus YJL134W, strain LCB3, active compounds read low 1 | locus YJL154C, strain vps35, active compounds read low 1.01 | locus YJL164C, strain tpk1, active compounds read low 1.01 | locus YJL166W, strain qcr8, active compounds read low 0.97 | locus YJL168C, strain set2, active compounds read low 1.01 | locus YJL187C, strain SWE1 (second series), active compounds read low 1.01 | locus YJR043C, strain POL32, active compounds read low 1.01 | locus YJR066W, strain TOR1, active compounds read low 1.02

Source: PubChem BioAssay AID1159580 (chemical genetic matrix, 2015)
